Results on 31 molecules are retold here after PubChem BioAssay AID720596 (The Scripps Research Institute Molecular Screening Center, 2013).

In general, inhibition refers to the drop in the measured response relative to a control, in per cent.

Out of some 370,000 compounds screened, about 1,600 (0.43%) were called active. The sample as a whole holds a higher share of actives than the screen did. Unmarked numbers belong to inactive results. Rule as the data show it: active = inhibition above about 24%; inactive = the rest.

The assay addresses Major prion protein (Homo sapiens) (UniProt P04156). The experiment in a line: reduces human prion protein on the cell surface, primary screen, cell-based, TR-FRET (AID 720596). Also: 0% = median of the test wells and 100% = reference compound wells. Conditions: cell surface PrPC, TR-FRET read-out; at 13.8 µM; stronger effect = higher value. In general terms: In TR-FRET formats the signal depends on donor and acceptor labels being close together.
For the molecule `O=C(CSc1nc2c(c(=O)[nH]1)CCCC2)N1CCCCC1`, the inhibition is 3.4%.
With `COc1ccc(-c2cc(C(F)(F)F)nc(S(C)(=O)=O)n2)cc1OC` the figure was 43.6% (active).
With `CCN(Cc1ccccc1)C(=O)CN1C(=S)NC(C)(C)CC1C` (stereo unspecified) the figure was 6.01%; with `Cc1cc(C)n(CCNS(=O)(=O)c2ccc(Cl)cc2)n1`, -3.39%.
With `CCc1nc2ccc(C(=O)NCCNC(C)=O)cn2c1N(CC)Cc1cccc(Br)c1` the figure was 1.46%.
On to `CC(=O)N1C[C@@H](CO)[C@@H](N(C)C(=O)c2ccco2)C[C@H]1c1ccccc1`, for which the inhibition is -3.63%.
As for `Cc1cccc(NC(=O)c2nc(S(=O)(=O)Cc3ccccc3)ncc2Cl)c1`, the figure is 70.4% (active); as for `Cc1cccc(C(=O)Nc2c(-c3ccc(F)cc3)nc3ncccn23)c1`, 0.67%.
As for `CN(C(=O)COC(=O)CCCc1c[nH]c2ccccc12)c1c(N)n(Cc2ccccc2)c(=O)[nH]c1=O`, the figure is 7.89%; as for `Cc1cccc(C(=O)C(O)(c2ccccc2)C2CCCCC2=O)c1` (stereo unspecified), -5.23%.
For `CC/C(=N\O)C(C)(C)/[N+]([O-])=C/c1ccc(Br)cc1`, the inhibition was 10.7%.
With `CCNC(=O)Nc1ccc(S(=O)(=O)Nc2cnc(C)nc2C)cc1` the figure was -5.43%; with `CC(C)CCN1CCC(C)(NC(=O)c2ccccc2)C1=O` (stereo unspecified), -6.7%.
On to `CCc1nc(SCC(=O)NNC(=O)c2ccc(C)cc2)c2ccccc2n1`, for which the inhibition is 97.6% (active).
In the case of `Cc1ccc(C)c(NC(=O)C2CC(=O)N(C(C)C)C2)c1` (stereo unspecified), the inhibition was 1.81%.
As for `COc1cc2c(cc1OC)C(=O)NCC(C)(C)O2`, the figure is 6.88%.
For `COc1ccc2c(CC(=O)OCC(=O)Nc3ccccc3[N+](=O)[O-])coc2c1`, the inhibition is -12.7%.
As for `O=C(/C=C/c1ccc([N+](=O)[O-])o1)NNC(=O)c1ccc(F)cc1`, the inhibition is 64.7% (active).
With `CSc1nccc(NC(=O)c2ccc(C(C)(C)C)cc2)n1`, the inhibition was 29.4% (active).
As for `CC(=O)N1c2ccc(S(=O)(=O)N3CCCC(C(=O)Nc4cccc(F)c4)C3)cc2CC1C` (stereo unspecified), the figure is 51.1% (active); as for `COc1cc(OC)c(C(=O)OC(C)C(=O)Nc2cc(C(F)(F)F)ccc2Cl)cc1OC` (stereo unspecified), -3.19%.
As for `OCC1(CO)CC2(C1)CC(CO)(CO)C2`, the figure is 2.39%; as for `C=CCN(c1ccccc1C(=O)NCC(=O)OCC)S(=O)(=O)c1ccc(C)cc1`, 5.82%.
With `COc1ccc2c(c1)c(=O)c(C(=O)c1ccc(Cl)cc1)cn2CC(=O)Nc1ccc(F)cc1` the figure was 0.3%; with `O/N=C(\C[n+]1ccccc1)c1ccc(Br)cc1`, 6.16%.
As to `CCNc1nc(NCC)nc(N(C)n2cnnc2)n1`, the inhibition was 3.48%.
As for `CCOC(=O)c1c(C)[nH]c(=S)c(C#N)c1-c1ccccc1`, the figure is 36.6% (active); as for `C=CCOc1cccc(C2C(C(=O)c3ccc(C)o3)=C(O)C(=O)N2CCN2CCOCC2)c1` (stereo unspecified), -10.8%; as for `C=CCn1c(=S)[nH]c2scc(-c3ccco3)c2c1=O`, 4.26%.
In the case of `COc1ccc(S(=O)(=O)N2CCCC(C(=O)N3CCN(C)CC3)C2)cc1C` (stereo unspecified), the inhibition is 2.94%.
Consider `N#Cc1ccccc1Sc1ccccc1C(=O)OCC(=O)NC1CCCCC1`, for which the inhibition was -7.2%.
